SMILES strings stand for the structures. “And” between values parts separate entries of the source, which are not always exact repeats. Equal entries are not always repeated. Records with an inconclusive call do not appear. The source made the active and inactive calls.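 How the source made its calls, unless noted: active means normalized viability below 100% at a tested concentration; inactive means the rest.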

Assay [1] in a line: growth inhibition of DIPG glioma cells, dose response, cell-based, SU-DIPG-XIII, MIPE4.0, CellTiter-Glo, qHTS (AID 1347061; cut-off not given, nearly all actives have AC50 up to about 37 µM;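 further: cells exposed to compound for 48 hours before readout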). To be noted: SU-DIPG-XIII viability, CellTiter-Glo ATP luminescence.
A short description of assay [2]: growth inhibition of DIPG glioma cells, dose response, cell-based, JHH-DIPG-1, MIPE4.0, CellTiter-Glo, qHTS (AID 1347062; cut-off not given, nearly all actives have AC50 up to about 27 µM;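 on AC50: cells exposed to compound for two days before readout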). To be noted: JHH-DIPG-1 viability, CellTiter-Glo ATP luminescence.
Assay [3] is described as follows: SU-DIPG-VI glioma cell viability, MIPE4.0 library, CellTiter-Glo luminescence, qHTS (AID 1347066; cut-off not given, nearly all actives have AC50 up to about 30 µM;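 further: cells exposed to compound for 48 hours before readout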). To be noted: CellTiter-Glo ATP luminescence.
Assay [4] can be described thus: SU-DIPG-XXV glioma cell viability, MIPE5.0 library, qHTS (AID 1347068; cut-off not given, nearly all actives have IC50 up to about 30 µM;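 on IC50: cells exposed to compound for 48 hours before viability readout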).
Assay [5] can be described thus: viability loss in pontine glioma line – cell-based, SU-DIPG-XXV, MIPE5.0, CellTiter-Glo, qHTS, dose response (AID 1347065; cut-off not given, nearly all actives have AC50 up to about 26 µM;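 further: cells exposed to compound for 48 hours before ATP readout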). The settings on record: CellTiter-Glo ATP luminescence.
A short description of assay [6]: JHH-DIPG-1 glioma cell viability, MIPE5.0 library, CellTiter-Glo luminescence, qHTS (AID 1347067; cut-off not given, nearly all actives have AC50 up to about 26 µM;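 further: cells exposed to compound for 48 hours before readout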). To be noted: JHH-DIPG-1 glioma viability, CellTiter-Glo ATP luminescence.
Assay [7] is described as follows: sensitizers of A549 cells to miR-34 induction, primary screen, imaging, A549 dox-inducible miR-34, nuclei and caspase counts (AID 1347080;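 active means compounds whose cell count with miR-34 switched on is under 0.7 times the count with it off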). To be noted: A549 miR-34 inducible, Hoechst nuclei count, 48 h.
Assay [8] is described as follows: survival rescue of mitochondrial mutant cells in low glucose, primary screen, MELAS cybrids, Rieske KO mouse fibroblasts, CellTiter-Glo (AID 1508586;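 active means mean z-score across replicates of 1.96 or higher in either the MELAS or the Rieske mutant cell line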;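 further: z relative to plate mean and SD of compound and empty wells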).
Assay [9] in a line: modifiers of HSF1 nuclear foci, imaging, Selleck Cancer Library (AID 1347162; in the data active means plate-normalised HSF1 focus index below about 0.46). The settings on record: human cells, at 10 µM; SSMD: measured here: HSF1 foci SSMD mean; cell count: measured here: cell number; plate-normalised HSF1 focus index: stronger effect = lower value.
A short description of assay [10]: ovarian cancer cell viability with rucaparib, profiling panel, oncology-focused library, rucaparib conditional (AID 1508598). The settings on record: patient-derived ovarian cancer cells, CellTiter-Glo viability, 144 h, stronger effect = lower value.
Setting [11] is: stronger effect = lower value, cell number ratio, induced over uninduced.
Setting [12] is: measured here: relative caspase fold change +Dox/-Dox.
Where [13] appears, read: measured here: total cells with miR-34 induction, stronger effect = lower value.
[14] abbreviates: measured here: total cells without miR-34 induction.
The mark [15] stands for this setting: MELAS cybrid survival, CellTiter-Glo 48 h, stronger effect = higher value.
[16] abbreviates: Rieske KO mouse fibroblast survival, CellTiter-Glo 72 h.
The mark [17] stands for this setting: at 0.000305 µM, OCI-C5x cells, with rucaparib 10 µM, 100% = cells with rucaparib alone.
Setting [18] is: at 0.000305 µM, OCI-C5x cells, without rucaparib.
Setting [19] is: at 0.000305 µM, OCI-P5x cells, with rucaparib 20 µM, 100% = cells with rucaparib alone.
[20] abbreviates: at 0.000305 µM, OCI-P5x cells, without rucaparib.
Setting [21] is: at 0.00122 µM, OCI-C5x cells, with rucaparib 10 µM, 100% = cells with rucaparib alone.
Where [22] appears, read: at 0.00122 µM, OCI-C5x cells, without rucaparib.
The mark [23] stands for this setting: at 0.00122 µM, OCI-P5x cells, with rucaparib 20 µM, 100% = cells with rucaparib alone.
Setting [24] is: at 0.00122 µM, OCI-P5x cells, without rucaparib.
The mark [25] stands for this setting: at 0.00488 µM, OCI-C5x cells, with rucaparib 10 µM, 100% = cells with rucaparib alone.
The mark [26] stands for this setting: at 0.00488 µM, OCI-C5x cells, without rucaparib.
Setting [27] is: at 0.00488 µM, OCI-P5x cells, with rucaparib 20 µM, 100% = cells with rucaparib alone.
Where [28] appears, read: at 0.00488 µM, OCI-P5x cells, without rucaparib.
The mark [29] stands for this setting: at 0.0195 µM, OCI-C5x cells, with rucaparib 10 µM, 100% = cells with rucaparib alone.
Where [30] appears, read: at 0.0195 µM, OCI-C5x cells, without rucaparib.
Where [31] appears, read: at 0.0195 µM, OCI-P5x cells, with rucaparib 20 µM, 100% = cells with rucaparib alone.
Setting [32] is: at 0.0195 µM, OCI-P5x cells, without rucaparib.
The mark [33] stands for this setting: at 0.0781 µM, OCI-C5x cells, with rucaparib 10 µM, 100% = cells with rucaparib alone.
[34] abbreviates: at 0.0781 µM, OCI-C5x cells, without rucaparib.
The mark [35] stands for this setting: at 0.0781 µM, OCI-P5x cells, with rucaparib 20 µM, 100% = cells with rucaparib alone.
[36] abbreviates: at 0.0781 µM, OCI-P5x cells, without rucaparib.
Where [37] appears, read: at 0.313 µM, OCI-C5x cells, with rucaparib 10 µM, 100% = cells with rucaparib alone.
[38] abbreviates: at 0.313 µM, OCI-C5x cells, without rucaparib.
[39] abbreviates: at 0.313 µM, OCI-P5x cells, with rucaparib 20 µM, 100% = cells with rucaparib alone.
Setting [40] is: at 0.313 µM, OCI-P5x cells, without rucaparib.
The mark [41] stands for this setting: at 1.25 µM, OCI-C5x cells, with rucaparib 10 µM, 100% = cells with rucaparib alone.
The mark [42] stands for this setting: at 1.25 µM, OCI-C5x cells, without rucaparib.
[43] abbreviates: at 1.25 µM, OCI-P5x cells, with rucaparib 20 µM, 100% = cells with rucaparib alone.
The mark [44] stands for this setting: at 1.25 µM, OCI-P5x cells, without rucaparib.
[45] abbreviates: at 5 µM, OCI-C5x cells, with rucaparib 10 µM, 100% = cells with rucaparib alone.
Setting [46] is: at 5 µM, OCI-C5x cells, without rucaparib.
[47] abbreviates: at 5 µM, OCI-P5x cells, with rucaparib 20 µM, 100% = cells with rucaparib alone.
Where [48] appears, read: at 5 µM, OCI-P5x cells, without rucaparib.

With `CCCn1c(=O)c2[nH]c(C34CC5CC3C[C@@H](C5)C4)nc2n(CCC)c1=O`, the compound was classed as inactive in assay [1], in assay [2], in assay [3] and in [4].
Take `O=c1c(-c2ccc(O)cc2)coc2cc(OC3O[C@H](CO)[C@@H](O)[C@H](O)[C@H]3O)cc(O)c12` (stereo partly drawn): the AC50 in assay [1] is 20.9 µM (active). For the same compound, the outcome in [2] and in assay [3] was inactive.
In the case of `O=C(O)CC/C=C\CC[C@@H]1[C@@H](N2CCCCC2)[C@@H](O)C[C@@H]1OCc1ccc(-c2ccccc2)cc1`, the outcome in [1], in assay [2], in [5], in [3], in [6] and in [4] was inactive.
Regarding `c1ccc2c(Oc3nc(Nc4ccc(N5CCOCC5)cc4)c4ncn(C5CCCCC5)c4n3)cccc2c1`, the outcome in assay [1], in assay [2], in [3] and in assay [4] was inactive. Besides, in [6], the AC50 was 13.2 µM (active). Moreover, the fold change in assay [7] (setting [11]) is 0.897 (inactive) and 0.992 (inactive); in assay [7] (setting [12]), 0.721 and 0.438. Besides, the cell count was 5540 and 6870 in [7] (setting [13]); 6180 and 6930 in [7] (setting [14]). Further, the figures for the z-score in assay [8] (setting [15]) and in assay [8] (setting [16]) were -0.486 (inactive) and 0.0671, respectively.
For the compound `Cc1c(-c2cccc3c(CCCOc4cccc5ccccc45)c(C(=O)O)n(Cc4cccnc4)c23)c(COc2ccc(N3CCN([S+](=O)([O-])N(C)C)CC3)cc2)nn1C`, the compound was classed as inactive in [1] and in assay [2]. For the same compound, the AC50 in assay [3] was 23.5 µM (active).
Turning to `Cc1cnc(-c2cnc(NCCNc3ccc(C#N)cn3)nc2-c2ccc(Cl)cc2Cl)[nH]1`, the call in assay [1], in assay [2], in [5] and in assay [4] was inactive. Also, the fold change in [7] (setting [11]) was 0.776 (inactive); in [7] (setting [12]), 0.884. Moreover, the cell count in assay [7] (setting [13]) was 2900; in [7] (setting [14]) it was 3740; in assay [9] it was 7270. Moreover, the SSMD in [9] was -0.145. The plate-normalised HSF1 focus index in assay [9] was 0.999 (inactive). Further, the z-score in assay [8] (setting [15]) is -0.0957 (inactive); in [8] (setting [16]), -0.0886. Besides, the viability in assay [10] (setting [17]) was 111% (inactive); in [10] (setting [18]), 124% (inactive); in [10] (setting [19]), 101% (inactive); in assay [10] (setting [20]) it was 106% (inactive); in [10] (setting [21]), 108% (inactive); in [10] (setting [22]) it was 122% (inactive). Also, the viability in assay [10] (setting [23]) was 101% (inactive); in assay [10] (setting [24]), 106% (inactive); in [10] (setting [25]), 118% (inactive); in assay [10] (setting [26]), 114% (inactive); in assay [10] (setting [27]) it was 98% (active); in assay [10] (setting [28]), 99% (active). Further, the viability in [10] (setting [29]) is 126% (inactive); in [10] (setting [30]), 129% (inactive); in [10] (setting [31]), 88.1% (active); in assay [10] (setting [32]), 102% (inactive); in assay [10] (setting [33]), 113% (inactive); in [10] (setting [34]), 116% (inactive). The viability in assay [10] (setting [35]) was 102% (inactive); in assay [10] (setting [36]), 99.7% (active); in [10] (setting [37]), 127% (inactive); in assay [10] (setting [38]), 127% (inactive); in [10] (setting [39]), 93.1% (active); in assay [10] (setting [40]) it was 99.5% (active). Further, the viability in [10] (setting [41]) was 121% (inactive); in [10] (setting [42]) it was 115% (inactive); in assay [10] (setting [43]), 93.8% (active); in assay [10] (setting [44]), 91.8% (active); in [10] (setting [45]), 80.9% (active); in assay [10] (setting [46]) it was 133% (inactive). Besides, the results for the viability in assay [10] (setting [47]) and in assay [10] (setting [48]) were 58.5% (active) and 78% (active), respectively.
For the compound `COc1cc(OC2CCN(C)CC2)ccc1Nc1ncc2c(n1)n(C1CCCC1)c(=O)n2C`, the AC50 was 16.6 µM (active) in [1], 18.7 µM (active) in assay [2], 13.2 µM (active) in [5] and 14.8 µM (active) in assay [6]. For the same compound, the IC50 in [4] is 16.6 µM (active). Besides, the fold change in assay [7] (setting [11]) was 0.984 (inactive); in [7] (setting [12]) it was 0.864. Besides, the cell count in assay [7] (setting [13]) amounted to 5400; in assay [7] (setting [14]) it was 5490; in assay [9] it was 7430. Moreover, in assay [9], the SSMD was determined as 1.43. For the same compound, the plate-normalised HSF1 focus index in [9] was 1.05 (inactive). Moreover, the z-score in assay [8] (setting [15]) was -0.255 (inactive); in [8] (setting [16]) it was 0.614. Besides, the viability in [10] (setting [17]) is 107% (inactive); in assay [10] (setting [18]), 133% (inactive); in assay [10] (setting [19]), 116% (inactive); in [10] (setting [20]), 112% (inactive); in assay [10] (setting [21]), 107% (inactive); in assay [10] (setting [22]) it was 125% (inactive). Also, the viability in assay [10] (setting [23]) was 117% (inactive); in assay [10] (setting [24]), 115% (inactive); in assay [10] (setting [25]), 107% (inactive); in [10] (setting [26]) it was 120% (inactive); in assay [10] (setting [27]), 110% (inactive); in assay [10] (setting [28]), 108% (inactive). The viability in assay [10] (setting [29]) is 105% (inactive); in assay [10] (setting [30]), 113% (inactive); in assay [10] (setting [31]), 112% (inactive); in assay [10] (setting [32]), 94% (active); in assay [10] (setting [33]), 96.6% (active); in [10] (setting [34]) it was 120% (inactive). In addition, the viability in [10] (setting [35]) was 118% (inactive); in [10] (setting [36]), 110% (inactive); in [10] (setting [37]) it was 101% (inactive); in [10] (setting [38]) it was 124% (inactive); in assay [10] (setting [39]), 122% (inactive); in assay [10] (setting [40]), 111% (inactive). The viability in assay [10] (setting [41]) was 48.8% (active); in assay [10] (setting [42]) it was 115% (inactive); in assay [10] (setting [43]), 106% (inactive); in [10] (setting [44]), 64.7% (active); in assay [10] (setting [45]) it was 46.3% (active); in [10] (setting [46]), 115% (inactive). Besides, the results for the viability in [10] (setting [47]) and in assay [10] (setting [48]) were 76.9% (active) and 28.1% (active), respectively.

The values above are taken from PubChem BioAssay.
